Results as given in PMC11006913.

What was measured:
Assay in all cases: PBM; 200 nM protein, PBS
Conditions in all cases: dsDNA, one strand shown
HOXB9 [1] = target: HOXB9 (Homo sapiens, UniProt P17482 171-250, T197M)
HOXB9 [2] = target: HOXB9 (Homo sapiens, UniProt P17482 171-250)
VAX1 [3] = target: VAX1 (Homo sapiens, UniProt Q5SQQ9 86-172)
HOXB9 [4] = target: HOXB9 (Homo sapiens, UniProt P17482 171-250, R186Q)
VAX1 [5] = target: VAX1 (Homo sapiens, UniProt Q5SQQ9 86-172, T142I)
VAX1 [6] = target: VAX1 (Homo sapiens, UniProt Q5SQQ9 86-172, K157R)
HOXD13 [7] = target: HOXD13 (Homo sapiens, UniProt P35453 263-343, T313R)
PITX2 = PITX2 (Homo sapiens, UniProt Q99697 72-157)
HOXD13 [8] = target: HOXD13 (Homo sapiens, UniProt P35453 263-343)
HOXD13 [9] = target: HOXD13 (Homo sapiens, UniProt P35453 263-343, T313A)
ALX1 [10] = target: ALX1 (Homo sapiens, UniProt Q15699 118-204, L144V)
ALX1 [11] = target: ALX1 (Homo sapiens, UniProt Q15699 118-204, L144R)
ALX1 [12] = target: ALX1 (Homo sapiens, UniProt Q15699 118-204)
MSX2 [13] = target: MSX2 (Homo sapiens, UniProt P35548 130-214, R199I)
MSX2 [14] = target: MSX2 (Homo sapiens, UniProt P35548 130-214)
MSX2 [15] = target: MSX2 (Homo sapiens, UniProt P35548 130-214, F161Y)
HOXA2 [16] = target: HOXA2 (Homo sapiens, UniProt O43364 129-215, R185T)
NKX2-6 = target: T1, NKX2-6 (Homo sapiens, UniProt A6NCS4 118-204, R150C)
T1 sequence: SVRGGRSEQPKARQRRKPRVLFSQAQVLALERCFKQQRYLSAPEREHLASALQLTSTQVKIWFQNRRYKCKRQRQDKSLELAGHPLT

ALX3 [17] = target: ALX3 (Homo sapiens, UniProt O95076 139-225, N203Q)
HOXA2 [18] = target: HOXA2 (Homo sapiens, UniProt O43364 129-215, R185K)
ALX3 [19] = target: ALX3 (Homo sapiens, UniProt O95076 139-225)
ALX3 [20] = target: ALX3 (Homo sapiens, UniProt O95076 139-225, L168Q)
ALX3 [21] = target: ALX3 (Homo sapiens, UniProt O95076 139-225, L168V)
HOXA2 [22] = target: HOXA2 (Homo sapiens, UniProt O43364 129-215, Y150S)
ALX3 [23] = target: ALX3 (Homo sapiens, UniProt O95076 139-225, N203S)
HOXA2 [24] = target: HOXA2 (Homo sapiens, UniProt O43364 129-215)
Chain of HOXA2 (Homo sapiens, UniProt O43364 129-215) (O43364 129-215): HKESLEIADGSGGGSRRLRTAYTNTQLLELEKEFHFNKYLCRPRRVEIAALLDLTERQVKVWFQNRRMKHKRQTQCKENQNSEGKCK

Chain of HOXB9 (Homo sapiens, UniProt P17482 171-250, R186Q) (P17482 171-250 R186Q): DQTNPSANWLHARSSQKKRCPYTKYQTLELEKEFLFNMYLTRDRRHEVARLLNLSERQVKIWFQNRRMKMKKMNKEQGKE
Chain of HOXB9 (Homo sapiens, UniProt P17482 171-250, T197M) (P17482 171-250 T197M): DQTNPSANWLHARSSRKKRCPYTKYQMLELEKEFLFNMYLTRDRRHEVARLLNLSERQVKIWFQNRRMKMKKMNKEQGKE
Chain of HOXB9 (Homo sapiens, UniProt P17482 171-250) (P17482 171-250): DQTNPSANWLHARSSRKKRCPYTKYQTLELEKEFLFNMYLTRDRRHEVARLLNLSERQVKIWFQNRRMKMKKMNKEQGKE
Chain of HOXD13 (Homo sapiens, UniProt P35453 263-343, T313R) (P35453 263-343 T313R): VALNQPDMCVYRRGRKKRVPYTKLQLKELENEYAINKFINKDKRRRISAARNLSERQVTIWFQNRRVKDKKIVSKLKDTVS
Chain of VAX1 (Homo sapiens, UniProt Q5SQQ9 86-172, T142I) (Q5SQQ9 86-172 T142I): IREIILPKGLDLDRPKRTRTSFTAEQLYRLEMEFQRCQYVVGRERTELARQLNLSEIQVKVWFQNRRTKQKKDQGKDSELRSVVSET
Chain of MSX2 (Homo sapiens, UniProt P35548 130-214, R199I) (P35548 130-214 R199I): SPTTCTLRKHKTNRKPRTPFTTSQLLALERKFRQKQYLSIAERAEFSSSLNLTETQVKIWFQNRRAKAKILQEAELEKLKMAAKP
Chain of VAX1 (Homo sapiens, UniProt Q5SQQ9 86-172) (Q5SQQ9 86-172): as the sequence (Q5SQQ9 86-172 T142I) above, with I57T counted along it
Chain of MSX2 (Homo sapiens, UniProt P35548 130-214, F161Y) (P35548 130-214 F161Y): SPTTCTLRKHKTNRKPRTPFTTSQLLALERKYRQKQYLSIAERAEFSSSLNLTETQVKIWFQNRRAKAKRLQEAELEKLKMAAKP
Chain of VAX1 (Homo sapiens, UniProt Q5SQQ9 86-172, K157R) (Q5SQQ9 86-172 K157R): as the sequence (Q5SQQ9 86-172 T142I) above, with I57T, K72R counted along it
Chain of MSX2 (Homo sapiens, UniProt P35548 130-214) (P35548 130-214): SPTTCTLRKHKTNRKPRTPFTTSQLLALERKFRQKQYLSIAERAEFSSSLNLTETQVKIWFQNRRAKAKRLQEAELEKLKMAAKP
Chain of ALX1 (Homo sapiens, UniProt Q15699 118-204, L144R) (Q15699 118-204 L144R): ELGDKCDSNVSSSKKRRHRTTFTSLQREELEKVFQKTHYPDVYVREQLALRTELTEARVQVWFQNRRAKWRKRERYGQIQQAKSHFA
Chain of HOXA2 (Homo sapiens, UniProt O43364 129-215, R185T) (O43364 129-215 R185T): as the sequence (O43364 129-215) above, with R57T counted along it
Chain of HOXD13 (Homo sapiens, UniProt P35453 263-343) (P35453 263-343): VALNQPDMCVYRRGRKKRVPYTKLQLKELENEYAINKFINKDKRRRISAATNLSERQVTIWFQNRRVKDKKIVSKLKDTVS
Chain of HOXD13 (Homo sapiens, UniProt P35453 263-343, T313A) (P35453 263-343 T313A): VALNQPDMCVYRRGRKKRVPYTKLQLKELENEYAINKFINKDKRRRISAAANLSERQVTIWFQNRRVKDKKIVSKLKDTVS
Chain of ALX3 (Homo sapiens, UniProt O95076 139-225, N203Q) (O95076 139-225 N203Q): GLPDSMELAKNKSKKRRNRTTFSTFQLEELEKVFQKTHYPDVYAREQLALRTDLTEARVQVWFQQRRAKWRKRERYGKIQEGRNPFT
Chain of ALX3 (Homo sapiens, UniProt O95076 139-225) (O95076 139-225): as the sequence (O95076 139-225 N203Q) above, with Q65N counted along it
Chain of ALX1 (Homo sapiens, UniProt Q15699 118-204) (Q15699 118-204): as the sequence (Q15699 118-204 L144R) above, with R27L counted along it
Chain of HOXA2 (Homo sapiens, UniProt O43364 129-215, R185K) (O43364 129-215 R185K): as the sequence (O43364 129-215) above, with R57K counted along it
Chain of HOXA2 (Homo sapiens, UniProt O43364 129-215, Y150S) (O43364 129-215 Y150S): as the sequence (O43364 129-215) above, with Y22S counted along it
Chain of ALX1 (Homo sapiens, UniProt Q15699 118-204, L144V) (Q15699 118-204 L144V): as the sequence (Q15699 118-204 L144R) above, with R27V counted along it
Chain of ALX3 (Homo sapiens, UniProt O95076 139-225, L168V) (O95076 139-225 L168V): as the sequence (O95076 139-225 N203Q) above, with L30V, Q65N counted along it
Chain of ALX3 (Homo sapiens, UniProt O95076 139-225, N203S) (O95076 139-225 N203S): as the sequence (O95076 139-225 N203Q) above, with Q65S counted along it
Chain of ALX3 (Homo sapiens, UniProt O95076 139-225, L168Q) (O95076 139-225 L168Q): as the sequence (O95076 139-225 N203Q) above, with L30Q, Q65N counted along it

In the case of CTTGGGCC, the binding signal (HOXB9 [1]) is reported as 8.42 upbm affinity estimate (log intensity, higher = more binding, comparable within an allelic series), the binding signal (HOXB9 [2]) is reported as 8.37 upbm affinity estimate (log intensity, higher = more binding, comparable within an allelic series) and the binding signal (VAX1 [3]) is reported as 6.94 upbm affinity estimate (log intensity, higher = more binding, comparable within an allelic series). For the same sequence, the binding signal (HOXB9 [4]) was 8.33 upbm affinity estimate (log intensity, higher = more binding, comparable within an allelic series), the binding signal (VAX1 [5]) was 7.04 upbm affinity estimate (log intensity, higher = more binding, comparable within an allelic series) and the binding signal (VAX1 [6]) was 6.93 upbm affinity estimate (log intensity, higher = more binding, comparable within an allelic series).

With CGCCCAGA the binding signal (HOXB9 [1]) was 8.62 upbm affinity estimate (log intensity, higher = more binding, comparable within an allelic series), the binding signal (HOXB9 [2]) was 8.59 upbm affinity estimate (log intensity, higher = more binding, comparable within an allelic series) and the binding signal (VAX1 [3]) was 7.13 upbm affinity estimate (log intensity, higher = more binding, comparable within an allelic series). For the same sequence, the binding signal (HOXB9 [4]) was 8.62 upbm affinity estimate (log intensity, higher = more binding, comparable within an allelic series), the binding signal (VAX1 [5]) was 7.22 upbm affinity estimate (log intensity, higher = more binding, comparable within an allelic series) and the binding signal (VAX1 [6]) was 7.49 upbm affinity estimate (log intensity, higher = more binding, comparable within an allelic series).

In the case of CAATCAAC, the binding signal (HOXB9 [1]) is reported as 9.17 upbm affinity estimate (log intensity, higher = more binding, comparable within an allelic series), the binding signal (HOXB9 [2]) is reported as 9.95 upbm affinity estimate (log intensity, higher = more binding, comparable within an allelic series) and the binding signal (HOXB9 [4]) is reported as 9.93 upbm affinity estimate (log intensity, higher = more binding, comparable within an allelic series).

For CCACGTCG, the binding signal (HOXB9 [1]) was 8.7 upbm affinity estimate (log intensity, higher = more binding, comparable within an allelic series), the binding signal (HOXB9 [2]) was 8.53 upbm affinity estimate (log intensity, higher = more binding, comparable within an allelic series) and the binding signal (HOXB9 [4]) was 8.57 upbm affinity estimate (log intensity, higher = more binding, comparable within an allelic series).

For CCTTCGCG, the binding signal (HOXB9 [1]) was 8.71 upbm affinity estimate (log intensity, higher = more binding, comparable within an allelic series), the binding signal (HOXB9 [2]) was 8.45 upbm affinity estimate (log intensity, higher = more binding, comparable within an allelic series) and the binding signal (HOXB9 [4]) was 8.78 upbm affinity estimate (log intensity, higher = more binding, comparable within an allelic series).

In the case of GCAGGCCC, the binding signal (HOXB9 [1]) is reported as 8.19 upbm affinity estimate (log intensity, higher = more binding, comparable within an allelic series), the binding signal (HOXB9 [2]) is reported as 8.31 upbm affinity estimate (log intensity, higher = more binding, comparable within an allelic series) and the binding signal (HOXD13 [7]) is reported as 9.4 upbm affinity estimate (log intensity, higher = more binding, comparable within an allelic series). The binding signal (PITX2) was 7.9 upbm affinity estimate (log intensity, higher = more binding, comparable within an allelic series), the binding signal (HOXD13 [8]) was 9.64 upbm affinity estimate (log intensity, higher = more binding, comparable within an allelic series) and the binding signal (HOXD13 [9]) was 9.61 upbm affinity estimate (log intensity, higher = more binding, comparable within an allelic series). For the same sequence, the binding signal (HOXB9 [4]) was 8.26 upbm affinity estimate (log intensity, higher = more binding, comparable within an allelic series).

For CCTATAAG, the binding signal (HOXB9 [1]) was 9.17 upbm affinity estimate (log intensity, higher = more binding, comparable within an allelic series) and the binding signal (HOXB9 [2]) was 9.71 upbm affinity estimate (log intensity, higher = more binding, comparable within an allelic series).

With CCTGCGGC the binding signal (HOXB9 [1]) was 8.26 upbm affinity estimate (log intensity, higher = more binding, comparable within an allelic series), the binding signal (HOXB9 [2]) was 8.14 upbm affinity estimate (log intensity, higher = more binding, comparable within an allelic series) and the binding signal (HOXB9 [4]) was 8.19 upbm affinity estimate (log intensity, higher = more binding, comparable within an allelic series).

In the case of CCAGACCG, the binding signal (HOXB9 [1]) is reported as 8.54 upbm affinity estimate (log intensity, higher = more binding, comparable within an allelic series), the binding signal (HOXB9 [2]) is reported as 8.51 upbm affinity estimate (log intensity, higher = more binding, comparable within an allelic series) and the binding signal (HOXB9 [4]) is reported as 8.43 upbm affinity estimate (log intensity, higher = more binding, comparable within an allelic series).

In the case of CTCGACCA, the binding signal (HOXB9 [1]) is reported as 8.44 upbm affinity estimate (log intensity, higher = more binding, comparable within an allelic series), the binding signal (HOXB9 [2]) is reported as 8.28 upbm affinity estimate (log intensity, higher = more binding, comparable within an allelic series) and the binding signal (ALX1 [10]) is reported as 6.22 upbm affinity estimate (log intensity, higher = more binding, comparable within an allelic series). For the same sequence, the binding signal (ALX1 [11]) was 6.21 upbm affinity estimate (log intensity, higher = more binding, comparable within an allelic series), the binding signal (HOXB9 [4]) was 8.38 upbm affinity estimate (log intensity, higher = more binding, comparable within an allelic series) and the binding signal (ALX1 [12]) was 6.22 upbm affinity estimate (log intensity, higher = more binding, comparable within an allelic series).

CTGGCGTC was tested, and the binding signal (HOXB9 [1]) was 8.43 upbm affinity estimate (log intensity, higher = more binding, comparable within an allelic series), the binding signal (HOXB9 [2]) was 8.27 upbm affinity estimate (log intensity, higher = more binding, comparable within an allelic series) and the binding signal (MSX2 [13]) was 9.45 upbm affinity estimate (log intensity, higher = more binding, comparable within an allelic series). For the same sequence, the binding signal (MSX2 [14]) was 9.51 upbm affinity estimate (log intensity, higher = more binding, comparable within an allelic series), the binding signal (HOXB9 [4]) was 8.34 upbm affinity estimate (log intensity, higher = more binding, comparable within an allelic series) and the binding signal (MSX2 [15]) was 9.44 upbm affinity estimate (log intensity, higher = more binding, comparable within an allelic series).

In the case of TATAAATA, the binding signal (HOXB9 [1]) is reported as 9.81 upbm affinity estimate (log intensity, higher = more binding, comparable within an allelic series), the binding signal (HOXB9 [2]) is reported as 11.2 upbm affinity estimate (log intensity, higher = more binding, comparable within an allelic series) and the binding signal (HOXD13 [7]) is reported as 10.8 upbm affinity estimate (log intensity, higher = more binding, comparable within an allelic series). For the same sequence, the binding signal (HOXB9 [4]) was 10.8 upbm affinity estimate (log intensity, higher = more binding, comparable within an allelic series).

GCGCGGCA was tested, and the binding signal (HOXB9 [1]) was 8.49 upbm affinity estimate (log intensity, higher = more binding, comparable within an allelic series), the binding signal (HOXA2 [16]) was 7.06 upbm affinity estimate (log intensity, higher = more binding, comparable within an allelic series) and the binding signal (HOXB9 [2]) was 8.54 upbm affinity estimate (log intensity, higher = more binding, comparable within an allelic series). For the same sequence, the binding signal (NKX2-6) was 9.57 upbm affinity estimate (log intensity, higher = more binding, comparable within an allelic series), the binding signal (MSX2 [13]) was 9.56 upbm affinity estimate (log intensity, higher = more binding, comparable within an allelic series) and the binding signal (ALX3 [17]) was 7.82 upbm affinity estimate (log intensity, higher = more binding, comparable within an allelic series). For the same sequence, the binding signal (HOXA2 [18]) was 10.3 upbm affinity estimate (log intensity, higher = more binding, comparable within an allelic series), the binding signal (MSX2 [14]) was 9.62 upbm affinity estimate (log intensity, higher = more binding, comparable within an allelic series) and the binding signal (ALX3 [19]) was 7.75 upbm affinity estimate (log intensity, higher = more binding, comparable within an allelic series). The binding signal (ALX3 [20]) was 7.66 upbm affinity estimate (log intensity, higher = more binding, comparable within an allelic series), the binding signal (HOXB9 [4]) was 8.56 upbm affinity estimate (log intensity, higher = more binding, comparable within an allelic series) and the binding signal (ALX3 [21]) was 7.72 upbm affinity estimate (log intensity, higher = more binding, comparable within an allelic series). For the same sequence, the binding signal (MSX2 [15]) was 9.62 upbm affinity estimate (log intensity, higher = more binding, comparable within an allelic series), the binding signal (HOXA2 [22]) was 10.4 upbm affinity estimate (log intensity, higher = more binding, comparable within an allelic series) and the binding signal (ALX3 [23]) was 7.83 upbm affinity estimate (log intensity, higher = more binding, comparable within an allelic series). The binding signal (HOXA2 [24]) was 6.94 upbm affinity estimate (log intensity, higher = more binding, comparable within an allelic series).
